Consider 40 molecules from PubChem BioAssay (NCI).

Compounds without any hit were thinned out: in the full panel of roughly 83,000, 20% have a hit.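 Cell lines were cultured in 96-well plates, exposed to a single compound concentration, and assessed for percent growth 48 hours later.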 A number with no mark means an inactive call. Activity calls are given as the source filed them. Rule for the calls: active = growth percent below 10; inactive = the rest.

In the assay the test system is NCI-H23 lung. In words: NCI-60 one-dose screen, 48 h (100 = growth as untreated, 0 = no growth, -100 = all killed). The note with it: 10 µM.
Turning to `O=C1CC(=O)N(C(=O)c2nn(-c3ccc(Cl)cc3)cc2O)N1`, the growth is 39.3%.
The same measure for `COc1ccc2c(c1)C(=O)/C(=C/c1ncc([N+](=O)[O-])n1C)O2`: -5.43% (active); for `S=C1N(c2ccccc2)CN(C2CCCCC2)CN1c1ccccc1`: 100%.
The result for `COc1cc2cc(Oc3ccc(NC(=O)c4ccc(Cl)c(C(F)(F)F)c4)cc3)c(C)nc2cc1OC` reads 12.5%; that for `O=C(N/N=C/c1c(Cl)cccc1Cl)c1ccccc1Nc1cccc(C(F)(F)F)c1`, 102%; that for `O=C1/C(=C/c2ccc([N+](=O)[O-])s2)Oc2cc(Cl)ccc21`, 14.7%.
On to `N#Cc1cnn(C(=O)c2nn(-c3ccc(Cl)cc3)cc2O)c1N`, for which the growth is 9.65% (active).
The result for `O=C(CCC(C(=O)c1ccccc1)c1ccccc1)c1ccccc1` (stereo not given) reads 78.6%; that for `O=C1c2c(c(=O)[nH]c3ccccc23)CCN1Cc1ccccc1`, 102%.
The result for `Cc1ccc(C2NC(=S)N3C(c4ccc(C)cc4)NC(=S)N23)cc1` (stereo not given) reads 38.9%; that for `COc1cc(-c2ccc(N=Nc3ccc4c(S(=O)(=O)O)ccc(N)c4c3O)c(OC)c2)ccc1N=Nc1ccc2c(S(=O)(=O)O)ccc(N)c2c1O`, 101%.
The result for `c1ccc(/C(=N\Nc2ccc3ccccc3n2)c2ccccn2)cc1` reads 21.3%; that for `COc1ccc(C2CC(c3cc(OC)c(OC)c(OC)c3)=NN2)cc1` (stereo not given), 86.6%.
On to `CSc1nc2c(c(=O)n1C)CN(Cc1ccccc1)C(=O)CN2`, for which the growth was 93.5%.
The same measure for `COc1ccc(C(=O)c2cc3c(OC)c(OC)c(OC)cc3[nH]2)cc1`: 32.3%.
The same measure for `COc1cc2c(Nc3ccc(-c4ccc(N)cc4)cc3)ncnc2c(OC)c1OC`: 70.6%; for `COc1ccc(N(C)c2ncnc3occ(C)c23)cc1`: 6.05% (active).
The result for `O=C1/C=C/[C@@H](O)[C@@H]2C[C@@H](O)C[C@H]2/C=C/CCC[C@H](CCc2ccc(C(F)(F)F)cc2)O1` reads -10.5% (active).
With `COc1ccc2c(c1)C(=O)/C(=C/c1ccc([N+](=O)[O-])o1)O2`, the growth was -59% (active).
The result for `Nc1ccc(CC[C@H]2CCC/C=C/[C@@H]3C[C@H](O)C[C@H]3[C@H](O)/C=C/C(=O)O2)cc1` reads -22.7% (active); that for `COc1ccc(/C=C2\CCCC3C2=Nc2ccccc2NC3c2ccc(OC)cc2)cc1` (stereo not given), 78.7%.
The same measure for `NC1=NC(c2ccccc2)C2=C(N1)/C(=C/c1ccccc1)CCC2` (stereo not given): 78.1%; for `Cc1c2c(nn1C(=O)c1nn(-c3ccc(Cl)cc3)cc1O)-c1ccccc1CC2`: 16.6%.
Take `COc1nc2c(c(=O)n1C)CN(c1ccccc1)C(=O)C(C)N2` (stereo not given): the growth is 95.7%.
The result for `COc1cccc2ccc(CC(O)(c3ccccc3)c3ccccc3)nc12` reads 89.6%; that for `CC(=O)Nc1ccc(S(=O)(=O)N/N=C(\C)c2ccc(C)cc2C)cc1`, 105%.
The result for `O=C(CSc1nnc(-c2cccnc2SCc2ccccc2)o1)Nc1nc(Cl)cc(Cl)n1` reads 102%; that for `CCN(CC)c1ccc(/C=C2\SC(=O)C(Nc3nnc(-c4cccnc4SCc4ccccc4)o3)C2=O)cc1` (stereo not given), 21.7%; that for `c1ccc(CSc2ncccc2-c2nnc(SCCN3CCOCC3)o2)cc1`, 104%.
The result for `CC(=O)C1N=NCC1c1ccccc1` (stereo not given) reads 106%.
With `CS(=O)(=O)c1nccc(-c2c(-c3cccc(OCc4ccc(F)cc4)c3)nc3sccn23)n1`, the growth was 53%.
The result for `Cc1ccc(NC(=S)NNC(=S)Nc2ccc(C)cc2)cc1` reads 72.8%; that for `Nc1ncc(-c2cnn(C3CCNCC3)c2)cc1-c1nc2ccccc2o1`, 20.2%; that for `O=C(CNc1nnc(-c2cccnc2SCc2ccccc2)s1)Nc1nc(Cl)cc(Cl)n1`, 112%.
The same measure for `CS(=O)(=O)c1nccc(-c2c(-c3cccc(OCCc4ccccc4)c3)nc3sccn23)n1`: 95.6%; for `NC1=NC(c2ccc(Cl)cc2)C2=C(N1)/C(=C/c1ccc(Cl)cc1)CCC2` (stereo not given): 61.1%.
The result for `COc1cc2cc(Oc3ccc(NC(=O)c4cccc(C(F)(F)F)c4)cc3)c(C)nc2cc1OC` reads 27.1%.
In the case of `COc1cc2cc(Oc3ccc(NC(=O)c4ccccc4)cc3)c(C)nc2cc1OC`, the growth is 83.5%.
Consider `COc1ccc(Nc2cnc3cc(NS(=O)(=O)c4ccc(C)cc4)ccc3n2)cc1`, for which the growth was 86.5%.
Turning to `CCOC(=O)c1cc(C(=O)c2cc(OC)c(OC)c(OC)c2)n2ncc3ccccc3c12`, the growth is 82.5%.
